From PubChem
This is one part of a sample in which hits are shown more often than they occur.
RBX1-CUL1 inh: blocks human RBX1-Cullin-1 di-ubiquitin formation; P62877+Q13616; in vitro K48 di-Ub FRET, acceptor:donor ratio, 45 min; inhibition, % at 10 µM; 0.6% of 140,000 active; in the data active = inhibition above about 25%
Target sequence (P62877 whole entry, looked up): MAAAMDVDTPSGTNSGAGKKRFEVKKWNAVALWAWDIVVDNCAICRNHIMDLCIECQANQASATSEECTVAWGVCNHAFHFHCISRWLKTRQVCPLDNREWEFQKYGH
Target sequence (Q13616 whole entry, looked up): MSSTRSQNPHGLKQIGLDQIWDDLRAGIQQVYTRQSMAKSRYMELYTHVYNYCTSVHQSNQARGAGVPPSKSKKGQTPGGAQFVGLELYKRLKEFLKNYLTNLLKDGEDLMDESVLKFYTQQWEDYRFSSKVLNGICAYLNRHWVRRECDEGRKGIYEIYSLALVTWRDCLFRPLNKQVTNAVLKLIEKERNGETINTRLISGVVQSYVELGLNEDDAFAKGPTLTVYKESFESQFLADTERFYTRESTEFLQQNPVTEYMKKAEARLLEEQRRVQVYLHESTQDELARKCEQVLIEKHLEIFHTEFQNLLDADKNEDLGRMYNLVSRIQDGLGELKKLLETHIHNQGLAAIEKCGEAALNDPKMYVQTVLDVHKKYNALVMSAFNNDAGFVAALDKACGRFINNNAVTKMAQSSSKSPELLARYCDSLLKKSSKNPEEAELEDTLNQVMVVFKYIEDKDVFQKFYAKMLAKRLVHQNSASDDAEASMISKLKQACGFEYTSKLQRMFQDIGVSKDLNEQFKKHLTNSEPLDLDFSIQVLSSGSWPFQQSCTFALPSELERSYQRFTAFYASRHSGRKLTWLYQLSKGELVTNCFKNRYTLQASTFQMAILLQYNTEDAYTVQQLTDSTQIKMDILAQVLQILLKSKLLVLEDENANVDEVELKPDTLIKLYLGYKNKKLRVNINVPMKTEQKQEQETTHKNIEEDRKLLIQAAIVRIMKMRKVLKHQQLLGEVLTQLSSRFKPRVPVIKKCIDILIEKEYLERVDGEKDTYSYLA
Active calls of the source: *.

SMILES	RBX1-CUL1 inh
CC(=O)Nc1ccc(N2N=C(C)CC2=O)cc1	28*
CCCCNCc1cccc(OCC(O)CN2CCc3ccccc3C2)c1 (stereo not given)	11
CN1N=C(C(=O)N2CCCC(CCC(=O)N3CCN(c4ccccn4)CC3)C2)CCC1=O (stereo not given)	9
CC(C)Cc1n[nH]c2c1CN(C(=O)CCc1nc(-c3cccnc3)no1)CC2	1
CCOc1ccc(N=C2NC(=O)/C(=C/c3cc(Br)c(OC)c(OC)c3)S2)cc1	9
CCCSc1nc2c(c(=O)n1CC)C1(CCCC1)Cc1ccccc1-2	1
Cn1cc(CN2CCN(Cc3cccnc3)CC2)c(-c2ccccc2F)n1	0
O=C1Nc2ccccc2C(=O)C1N1CCOCC1 (stereo not given)	0
COCc1ccc(C(=O)NC2CCCN(C3CCN(C)CC3)C2)s1 (stereo not given)	6
O=C(N/N=C/c1cc([N+](=O)[O-])ccc1O)c1cnccn1	-7
C=CCNC(=O)N1C[C@H]2OC(=O)N(CCCc3ccc(OC)cc3)[C@H]2C1	5
Cc1nc2cc3nc4[nH]c5ccccc5c4[nH]c3cc2n1	-42
O=C(c1cccc(F)c1)N1CCC(C2(Cc3ccc(F)cc3)NC(=O)N(CC3CC3)C2=O)CC1 (stereo not given)	12
N=c1c2sc3nc(-c4cccs4)cc(C(F)(F)F)c3c2ncn1N	39*
CCOC(=O)C1=CN(c2ccc(F)cc2)C=C(C(=O)OCC)C1c1cccc(Cl)c1	-3
O=C1NN(c2ccc(F)c(Cl)c2)C(=O)/C1=C\c1cccc(OC(=O)c2cccs2)c1	97*
CN1C(=O)/C(=C/c2cccn2C(C)(C)C)C(=O)NC1=S	87*
CC(C)(C)c1cc(Br)ccc1OCC(=O)Nc1ccccc1	0
Cc1cccc(COc2ccccc2/C=C2\C(=O)NN(c3ccccc3)C2=O)c1	8
COc1ccc2c(C)nc(N3CCCC(C(=O)NCc4cccc(C)c4)C3)nc2c1 (stereo not given)	-6
O=C1c2ccccc2C(=O)N1CC#Cc1ccccc1	-7
CCOC(=O)C1=C(C)N=c2s/c(=C\c3cc(Cl)cc(Cl)c3O)c(=O)n2C1c1ccccc1Cl (stereo not given)	-29
CC(=O)CSc1ccccc1[N+](=O)[O-]	3
CCOc1cc(C(c2c(C)[nH][nH]c2=O)c2c(C)[nH][nH]c2=O)cc(I)c1O	-2
CCc1ccccc1N=C1S/C(=C\c2cc(Br)ccc2OCC(=O)O)C(=O)N1c1ccccc1CC	0
SMILES	RBX1-CUL1 inh
Cc1cc(/C=C2\C(=O)NC(=S)N(c3ccc(Cl)cc3)C2=O)c(C)n1-c1ccc(Cl)c(Cl)c1	-6
CN1C(=O)C(Cc2ccc(Br)s2)=NC1=S	7
CCOc1cc(/C=C2\C(=O)NN(c3ccccc3)C2=O)cc(Cl)c1OCc1cccc(C)c1	38*
COc1ccccc1-c1nnc2sc(-c3ccc(F)cc3)nn12	2
COC(=O)c1cc(NC(=O)CSc2nnc(Cc3ccccc3)o2)ccc1Cl	11
C1=C(c2ccccc2)N2C(=NN=C(c3ccccc3)C2c2ccccc2)S1 (stereo not given)	41*
O=C(Cc1ccccc1Cl)c1ccc(O)c(O)c1O	101*
CCN1CCN(CC(O)COc2cccc(CN(C)C3CCOCC3)c2)CC1 (stereo not given)	0
CN1CC=C2C(C#N)C(=N)C(C#N)(C#N)C(c3ccc(Br)s3)C2C1 (stereo not given)	45*
Cc1cccc(-c2nc3ccccc3c(=O)n2NC(=O)C(Cc2ccccc2)N2C(=O)c3ccccc3C2=O)c1 (stereo not given)	3
CCOc1cc(/C=C2\SC(=S)N(c3cccc(Cl)c3)C2=O)ccc1OCC(=O)O	33*
Cc1sc(NC(=O)c2ccccc2)c(CN2CCN(Cc3ccccc3)CC2)c1C	2
Cc1cc(Cl)ccc1NC(=O)CN1CCC(C)CC1	1
O=C(NCCC1=CCCCC1)c1cc(-c2ccco2)nc2ccccc12	42*
O=C(O)c1ccc(N2C(=O)c3cccc4c([N+](=O)[O-])ccc(c34)C2=O)cc1O	-9
O=C(Nc1ccc(S(=O)(=O)N2CCN(c3ccc(F)cc3)CC2)cc1)c1ccco1	6
COc1ccc(/C=c2/sc3n(c2=O)C(c2cccc(F)c2)C2=C(N=3)c3ccccc3CC2)cc1OC (stereo not given)	-1
O=C1c2ccccc2C(=O)c2c1c(C(=O)OCc1ccccc1)c1cc3ccccc3cn21	-3
O=C(O)CCCCCN1C(=O)c2ccc3c4c(ccc(c24)C1=O)C(=O)N(CCCCCC(=O)O)C3=O	7
CCOC(=O)c1ccccc1NC(=O)/C=C/c1ccc(Br)cc1	-4
CC(OC(=O)NC(=O)c1ccc(Cl)cc1)C(C)OC(=O)NC(=O)c1ccc(Cl)cc1 (stereo not given)	0
N#Cc1c(-c2ccccc2)cc(-c2cccs2)nc1SCCN1CCOCC1	0
CC1=NN(c2ccc(Cl)c(C(=O)O)c2)C(=O)/C1=C\c1cnn(-c2ccc(C)c(C)c2)c1	100*
CC(=O)Nc1c([N+](=O)[O-])cc(C)cc1[N+](=O)[O-]	-2
CC(C)CCN1CCC(N2CCCC(C(=O)NC3CC3)C2)CC1 (stereo not given)	-3
SMILES	RBX1-CUL1 inh
CCc1cc2c(=O)n(CC(=O)NCc3ccccc3)cnc2s1	6
Cc1ccc(-c2nnc(-c3ccccc3)nc2NCCCO)cc1	1
CC(=O)Nc1ccc2c(c1)C1C=CCC1C(c1ccccc1F)N2 (stereo not given)	-7
Cc1c(CC(=O)NCc2ccon2)c2c(n1CCc1ccccc1)CCCC2=O	29*
COc1ccc(N2C(=O)/C(=C\c3ccc(OC(=O)c4cccs4)c(OC)c3)SC2=S)cc1	-9
Cc1c(C(=O)NCc2ccccc2Cl)nnn1-c1ccccc1	0
Cc1cc(C)c(C2c3c(n[nH]c3C)OC(=N)C2C#N)cc1COc1ccc(Br)cc1 (stereo not given)	10
COCCCN(C(=O)Nc1ccccc1)C(C)c1ccccn1 (stereo not given)	-4
c1ccc(COc2ccccc2C2N(c3ccccc3)CCN2c2ccccc2)cc1	4
C[n+]1c2ccccc2n2nc3c(cc21)c1cccc2cccc3c21	13
O=C(Oc1ccc(F)cc1)c1cc(=O)[nH]c2ccccc12	1
NNS(=O)(=O)c1ccc2ccccc2c1	-1
O=C1NN(c2cccc(Cl)c2)C(=O)/C1=C/c1ccc2c(c1)OCO2	1
Cc1sc2[nH]c(=S)n(Cc3ccccc3)c(=O)c2c1C	0
Cc1c(N=NC2C(=O)N(c3ccccc3)N=C2N)c(=O)n(-c2ccccc2)n1C (stereo not given)	-5
Cc1[nH]c2c(F)cccc2c1CC(=O)N1CCCC(c2cc(=O)[nH]cn2)C1 (stereo not given)	7
N=C1CC(=O)NC(SCC(=O)O)=N1	9
CCCN1C(=O)S/C(=C\c2ccc(O)cc2)C1=O	-6
COCCN1C(=O)/C(=C/c2ccccc2OCc2cccc(C(=O)O)c2)SC1=Nc1ccccc1	68*
CC(=O)Nc1ccc(N2CC(C(=O)N3CCC(C)CC3)CC2=O)cc1 (stereo not given)	-8
Cc1ccc(Cl)cc1-c1ccc(/C=C2/C(=O)NC(=S)N(c3ccc(F)cc3)C2=O)o1	46*
Cc1csc(CN(C)C(=O)c2ccc3oc(Cc4ccc(Cl)cc4)nc3c2)n1	-10
